The values below come from PubChem BioAssay (NCATS).

Results filed as inconclusive are left out. Calls of active or inactive are those of the source. Calls come from the whole dose curve; as a rule, active = well fitted cell-killing curve with a large enough effect; inconclusive = small, poorly fitted or top-dose-only effect, or effect the other way; inactive = flat fitted curve, though single readings scatter. Where a SMILES comes first, the peptide text is derived from it. [ ]: non-standard residue; d: D form. pGlu = O=C1CC[C@@H](C(=O)O)N1
% is set by controls: 0 for no effect and ±100 for the full control effect.

In the assay the test system is C33A. The experiment in a line: Primary qHTS to identify gynecologic anti-cancer compounds using libraries of approved drugs and bioactive compounds (AID 1345084). Note: nearly all actives have a fitted effect of over 55% in size. The settings on record: Gynecologic cancer cell panel viability, ATPlite luminescence, 48 h; series mostly up to 57.5 µM; activity change, negative = cytotoxicity: at the top concentration. Summed up: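 Cells, 1,000 per well, plated 16 h, then exposed 48 h at 37 C to compounds. Viability by ATPlite luminescence after 15 min at room temperature.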
In general terms: qHTS replaces the single test concentration by a dilution series.
`Cc1cnc(NS(=O)(=O)c2ccc(N)cc2)nc1`: the “activity change, negative = cytotoxicity” value is -1.34% (inactive).

In the case of `CC1c2ccccc2CN1NC(=O)c1ccc(Cl)c(S(N)(=O)=O)c1` (stereo not given), the “activity change, negative = cytotoxicity” value is 17.5% (inactive).

`CCC[C@H](N[C@@H](C)C(=O)N1[C@H](C(=O)O)C[C@@H]2CCCC[C@@H]21)C(=O)OCC`: the “activity change, negative = cytotoxicity” value was -0.231% (inactive).

As to `N#CSCC(=O)O`, the “activity change, negative = cytotoxicity” value is 0.746% (inactive).

`CC(C)(C)C1CCC(CC2=C(O)c3ccccc3C(=O)C2=O)CC1` (stereo not given): the “activity change, negative = cytotoxicity” value is -1.6% (inactive).

For `CCOC(=O)N1CCC(Nc2ccc(Cl)cc2N)CC1`, the “activity change, negative = cytotoxicity” value is -18.3% (inactive).

Consider `O=C(NO)c1ccccc1`, for which the “activity change, negative = cytotoxicity” value is -12.6% [at 116 µM] (inactive).

Turning to `Cc1cccc(N(C)C(=S)Oc2ccc3c(c2)CCC3)c1`, the “activity change, negative = cytotoxicity” value was 11.4% (inactive).

As for `Nc1nc2ccccc2n1Cc1ccc(F)cc1`, the “activity change, negative = cytotoxicity” value was -20.7% (inactive).

With `CC(C)(c1ccc(O)cc1)c1ccc(O)cc1`, the “activity change, negative = cytotoxicity” value is 7.43% [at 116 µM] (inactive).

Consider `CC(=O)[C@H]1CC[C@H]2[C@@H]3C=CC4=CC(=O)CC[C@@]4(C)[C@@H]3CC[C@]12C`, for which the Potency result is “inactive”.

For the compound `O=C(OCCN1CCOCC1)c1cccnc1Nc1cccc(C(F)(F)F)c1`, the “activity change, negative = cytotoxicity” value is -11% (inactive).

In the case of `c1ccc(C(O[C@H]2CCCN(CCc3ccc4c(c3)OCO4)C2)c2ccccc2)cc1`, the “activity change, negative = cytotoxicity” value was -0.172% (inactive).

In the case of `O=C(CS(=O)Cc1ccco1)NC/C=C\COc1cc(CN2CCCCC2)ccn1` (stereo not given), the “activity change, negative = cytotoxicity” value is 2.47% (inactive).

For the compound `CCc1cc2cc(OC)c(OC)cc2c(Cc2ccccc2)n1`, the “activity change, negative = cytotoxicity” value was 14.3% (inactive).

On to `CCCC(=O)O[C@]1(C(=O)CC)CC[C@H]2[C@@H]3CCC4=CC(=O)CC[C@]4(C)[C@H]3[C@@H](O)C[C@@]21C`, for which the “activity change, negative = cytotoxicity” value is -6.56% (inactive).

For the compound `O=C(CCCl)NCCc1ccccc1`, the “activity change, negative = cytotoxicity” value was 29.3% (inactive).

For `C[N+]1(C)CCC(OC(=O)C(O)(c2ccccc2)C2CCCC2)C1` (stereo not given), the “activity change, negative = cytotoxicity” value was 10.2% (inactive).

Turning to `CC(=O)Nc1ccn(C2COC(COC(=O)c3ccccc3)O2)c(=O)n1` (stereo not given), the “activity change, negative = cytotoxicity” value was -7.31% (inactive).

Consider `CCNC(=O)[C@@H]1CCCN1C(=O)[C@H](CCCN=C(N)N)NC(=O)[C@H](CC(C)C)NC(=O)CNC(=O)[C@H](Cc1ccc(O)cc1)NC(=O)[C@H](CO)NC(=O)[C@H](Cc1c[nH]c2ccccc12)NC(=O)[C@H](Cc1cnc[nH]1)NC(=O)[C@@H]1CCC(=O)N1` ([pGlu]HWSYGLRP-NHEt), for which the “activity change, negative = cytotoxicity” value is 8.31% (inactive).

Consider `CC(C)Cc1ccc(C(C)C(=O)OCc2ccccn2)cc1` (stereo not given), for which the “activity change, negative = cytotoxicity” value is -7.56% (inactive).

In the case of `CC(CC1c2ccccc2CCc2ccccc21)CN(C)C` (stereo not given), the “activity change, negative = cytotoxicity” value is -28.2% (inactive).

In the case of `CCCCCCOC(=O)NC(=N)c1ccc(NCc2nc3cc(C(=O)N(CCC(=O)OCC)c4ccccn4)ccc3n2C)cc1`, the “activity change, negative = cytotoxicity” value is -1.26% (inactive).

With `Oc1cccc2[nH]ccc12`, the “activity change, negative = cytotoxicity” value was 1.7% (inactive).

`C[N+](C)(CCOc1ccccc1)Cc1cccs1`: the “activity change, negative = cytotoxicity” value was -23.6% (inactive).

Turning to `COc1cc2nc(Cl)nc(N)c2cc1OC`, the “activity change, negative = cytotoxicity” value is -6.85% (inactive).

Take `CN1CCC(N(Cc2cccs2)c2ccccc2)CC1`: the “activity change, negative = cytotoxicity” value is -0.349% (inactive).

With `CC[N+](CC)(CC)CCOC(=O)C(C1CCCC1)C1CCCC1`, the “activity change, negative = cytotoxicity” value is -25.1% (inactive).

`C/C(=N/NC(=O)c1ccncc1)C(=O)O`: the “activity change, negative = cytotoxicity” value was -2.59% (inactive).

In the case of `O=C(CCC1CCN(Cc2ccccc2)CC1)c1ccc2c(c1)NCCCC2`, the “activity change, negative = cytotoxicity” value is -25.9% (inactive).

Turning to `C[N+]1(CC2COC(c3ccccc3)(c3ccccc3)O2)CCCCC1` (stereo not given), the “activity change, negative = cytotoxicity” value was -13.1% [at 25.3 µM] (inactive).

As for `CCOC(=O)c1cc(=O)c2c(OCC(COc3cccc4oc(C(=O)OCC)cc(=O)c34)OC(=O)[C@@H](N)CCCCN)cccc2o1`, the “activity change, negative = cytotoxicity” value was 5.29% (inactive).

With `C=CCOc1cc(Cl)ccc1C(=O)NCCN(CC)CC`, the “activity change, negative = cytotoxicity” value was -11.7% (inactive).

With `CCOc1ncc(F)c(=O)[nH]1`, the “activity change, negative = cytotoxicity” value was 8.47% (inactive).

In the case of `O=C1OC2(c3ccccc31)c1cc(I)c(O)c(I)c1Oc1c2cc(I)c(O)c1I`, the “activity change, negative = cytotoxicity” value is 3.27% (inactive).
